The results in this text go back to PubChem BioAssay AID2314 (National Center for Advancing Translational Sciences (NCATS), 2010).

About 37,000 (12%) of roughly 300,000 compounds were called active. The list comes from a sample in which actives are over-represented; it also holds similar structures and randomly drawn compounds. A number with no mark means an inactive call. Rule as the data show it: active = max response mostly above about 13% (no sharp cut-off); inactive = mostly below about 14%.

This assay in a line: Cycloheximide Counterscreen for Small Molecule Inhibitors of Shiga Toxin. Also: read at 38.3 µM for the half of the compounds with a filed dose; 0% is about no effect. The conditions noted are these: cell reporter, cycloheximide protein synthesis inhibition counterscreen; hits give high values. On the technique in general: The purpose of a counterscreen is to sort out artefacts and off-target activity.
For the compound `O=C(Nc1ccc(Cl)cc1)/C(=C1\CCCN1)[N+](=O)[O-]`, the max response was 5.78%.
To `C#CCN1C(=O)C(O)(CC(=O)c2cc(OC)ccc2OC)c2ccccc21` (stereo not given) belongs -0.954%; to `COc1ccc(S(=O)(=O)N(CC(=O)N/N=C/c2ccccc2C(=O)O)c2ccccc2OC)cc1`, 1.7%; to `O=C(CNC(=O)OCc1ccccc1)NC1CCCCNC1=O` (stereo not given), 1.1%.
On to `Cc1cc(C)cc(OCC(=O)NNC(=O)CCN2C(=O)c3ccccc3C2=O)c1`, for which the max response was -0.614%.
Consider `O=C(O)c1ccc(Cn2c(=S)[nH]c3cc(Cl)ccc3c2=O)cc1`, for which the max response was -2.92%.
On to `NC(=O)c1ccc(N2CCOCC2)nc1`, for which the max response is 3.99%.
For the compound `CCOc1cccc(/C=C/c2ccc3ccccc3n2)c1OC(C)=O`, the max response is 25.2% (active).
As for `CCN1CCN(C(=O)CCN2C(=O)c3ccccc3C2=O)CC1`, the max response was -1.33%.
Turning to `CC1CCN(C(=S)NC2CC3CCC2C3)CC1` (stereo not given), the max response was -2.5%.
Take `COc1ccc(CN(C)C(=O)c2cc(-c3ccc(C)cc3C)nc3ccccc23)c(OC)c1OC`: the max response was 9.76% (active).
For `O=c1c([N+](=O)[O-])cccn1Cc1ccc(F)cc1Cl`, the max response is -5.4%.
As for `Cn1ccc(=NC=C(C#N)C#N)c2ccccc21`, the max response was 1.04%.
For the compound `S=C(Nc1ccc2c(c1)OCO2)N1CCCC1`, the max response was 25.6% (active).
To `CC(C)CN(CC(C)C)C(=O)CN1c2cccc3cccc(c23)S1(=O)=O` belongs 0.92%.
To `C=CCOc1ccccc1NC(=O)CN1C(=O)CNC1=O` belongs 0.268%; to `O=C(NCc1cn2ccsc2n1)Nc1cccc(Cl)c1`, -2.26%; to `CCN(CC)S(=O)(=O)c1ccc(C)c(NC(=O)COc2ccc(Br)cc2Cl)c1`, -3.99%.
Take `COc1ccc(-c2csc(NC(=O)c3ccc(N4C(=O)CCC4=O)cc3)n2)cc1OC`: the max response is -1.22%.
Regarding `COc1cccc(C2CC(c3ccccc3)=NN2S(=O)(=O)c2ccccc2)c1OC` (stereo not given), the max response is 0.319%.
On to `O=C(Nc1cccc(Cl)c1)C1CCCN(c2cnccn2)C1` (stereo not given), for which the max response was 5.49%.
As for `Cc1cc(C(F)(F)F)nc(SCC(=O)Nc2nccs2)n1`, the max response is -1.23%.
Turning to `COc1ccc(OC)c(C(C)NC(=S)Nc2ccc(S(=O)(=O)Nc3ncccn3)cc2)c1` (stereo not given), the max response was -0.745%.
Regarding `Cc1cc(C(=O)CSc2nc(N)cc(=O)[nH]2)c(C)n1-c1cccc(F)c1`, the max response is 7.82%.
As to `COc1ccc(C(=O)CC(=O)c2ccc(C)cc2)c(O)c1`, the max response is 20% (active).
Take `O=C(CCc1ccccc1)NNC(=O)COc1ccc(Cl)cc1`: the max response was 0.663%.
As to `COc1ccc(OCc2nnc3n2N=C(c2ccccc2)C(CC(=O)O)S3)cc1` (stereo not given), the max response is -4.15%.
Regarding `OC(CNCC1CCCO1)Cn1c2ccc(Br)cc2c2cc(Br)ccc21` (stereo not given), the max response was -6.3%.
For the compound `O=C(/C=C\c1ccc2c(c1)OCO2)NC1(C(=O)Nc2ccc3c(c2)OCCO3)CCCCC1`, the max response is -4.38%.
In the case of `CCC1=C(OC(=O)N(CC)CC)N2C(=O)OC(=NCCc3c[nH]c4ccccc34)[C@]2(C)[C@H]2C1=CC[C@H]1C(=O)N(CC)C(=O)[C@H]12`, the max response is -4.31%.
To `Cn1c(=O)[nH]c(=O)c2c1[nH]c(=S)n2Cc1ccccc1` belongs -6.84%.
To `N#C/C(=C/c1ccc(N2CCCCC2)o1)C(=O)NCCc1c[nH]c2ccccc12` belongs -3.38%.
As for `COc1ccc(NC(=O)CSc2nc(C)cs2)cc1`, the max response is 27.7% (active).
As to `O=C(CNC(=O)COc1ccccc1)NCCc1ccccn1`, the max response was 5.88%.
On to `CC1=C(C(=O)OCC2CCCCC2)C(c2ccc(F)cc2)NC(=O)N1` (stereo not given), for which the max response was -1.88%.
As to `NC(=O)c1ccc(Nc2ccc3nonc3c2[N+](=O)[O-])cc1`, the max response is 6%.
For `NC(=O)c1c(Nc2nc3c(F)cccc3s2)sc2c1CCCC2`, the max response is 17.8% (active).
Regarding `O=c1[nH]nc(CSCc2ccccc2Cl)[nH]1`, the max response is -2.59%.
For the compound `Cc1cc(-c2ccc(C)c(S(=O)(=O)NC(C)Cc3ccco3)c2)on1` (stereo not given), the max response is 17.2%.
`O=C(CNC(=O)c1ccc(Br)o1)NCC1CCCO1` (stereo not given): the max response is -2.05%.
Consider `COCc1ccc(CN2CCC(Oc3ccc(C(=O)NCc4ccccn4)cc3)CC2)o1`, for which the max response is 17.2%.
Turning to `N#Cc1cccc(NC(=O)CN2CCCCCC2)c1`, the max response is 4.22%.
With `CC1CCN(C(=O)/C(=C\c2ccccc2)NC(=O)c2ccccc2)CC1`, the max response is -1.41%.
Regarding `COC(=O)c1cccnc1NC(=S)NC(C)C`, the max response is 3.9%.
`Cc1nn(C)c(Cl)c1CN1CCC(n2nccc2NC(=O)C2CCCC2)CC1`: the max response is -0.568%.
As to `Cc1cc(Nc2cccc(C)c2C)n2ncnc2n1`, the max response was -1.07%.
On to `COc1cccc(N(CC(=O)NCc2ccccc2)C(=O)CCC(=O)Nc2nccs2)c1`, for which the max response is -5.29%.
With `OCCn1c(-c2ccccc2)csc1=Nc1ccccc1` the figure was 38.9%.
For `O=C(c1cc(-c2ccc(F)cc2)on1)N1CCN(c2ccc(F)cc2)CC1`, the max response was -2.49%.
Turning to `CC(c1ccco1)N(C(=O)Nc1ccccc1)C1CCCCC1` (stereo not given), the max response was 14.3% (active).
In the case of `O=C(Nc1cccc(OC(=O)N2CCCCC2)c1)N1CCOCC1`, the max response was 5.17%.
As for `O=C(CCl)NNc1cccc(Cl)n1`, the max response was 26.1% (active).
For the compound `COc1cccc(/C=C2\C=C(c3ccc(C)cc3)OC2=O)c1OC(C)=O`, the max response was 1.6%.
For `O=C(Cc1ccc(Cl)cc1)NC(=S)Nc1ccccc1O`, the max response was 0.61%.
On to `Cc1cc(F)ccc1NC(=S)NCCc1ccccc1`, for which the max response was 5.78%.
`COc1cc2c(cc1OC)CN(C(=O)c1cc(S(=O)(=O)N3CCCCC3)ccc1Cl)CC2`: the max response was 11.1%.
`O=C(COC(=O)/C=C/c1nc2ccccc2s1)Nc1ccccc1Oc1ccccc1`: the max response is -1.69%.
With `COc1ccccc1Nc1ncc(C(C)=O)c(C)n1`, the max response was 17% (active).
To `S=c1[nH]nc(CSCc2ccc(Cl)cc2Cl)n1-c1ccccc1` belongs -1.69%.
Regarding `CN(Cc1ccccc1)C(=O)CSc1nc2ccccc2[nH]1`, the max response is 39.7% (active).
